Test results: paper PMC7862700, “An all-to-all approach to the identification of sequence-specific readers for epigenetic DNA modifications on cytosine”

Tests used:
Experiment in all cases: DAPPL (digital affinity profiling via proximity ligation, sequencing); 10 mM Tris-HCl pH 7.5, 50 mM NaCl, 1 mM DTT, 4% glycerol, room temperature, 30 min; GST-TFs on glutathione beads, 16-mer random dsDNA library, 0.1% formaldehyde crosslink after washing; high values mean tight binding
[1] = molecular target: T1, FEV (Homo sapiens, UniProt Q99581 1-238); details: protein: recombinant; tags: N-terminal GST; dsDNA, one strand shown
T1 sequence: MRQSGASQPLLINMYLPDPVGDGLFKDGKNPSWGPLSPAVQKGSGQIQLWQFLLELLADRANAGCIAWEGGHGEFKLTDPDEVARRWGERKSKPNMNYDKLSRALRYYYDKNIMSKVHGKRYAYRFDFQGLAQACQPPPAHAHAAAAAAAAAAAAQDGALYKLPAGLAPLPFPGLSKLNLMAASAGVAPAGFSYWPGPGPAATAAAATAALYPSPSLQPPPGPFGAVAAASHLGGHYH
How it was run: (§1)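 The binding signal reported is, for every hexamer, its read frequency for a factor over its read frequency for the tag-only sample. Reads came from pools of yeast-expressed, GST-fused human transcription factors on glutathione beads, barcoded with DNA and mixed with that sample, which were incubated with 200 nmole of a random double-stranded 16-mer DNA library in Tris/NaCl/DTT/glycerol buffer at room temperature for 30 min. After washing, the pools were crosslinked with 0.1% formaldehyde, proximity-ligated with BsaI/T4 ligase for 1 h at 37 °C, PCR-amplified and sequenced on an Illumina NextSeq500.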

[2] = molecular target: ETV5 (Homo sapiens, UniProt P41161 1-510); details: protein: recombinant; tags: N-terminal GST; dsDNA, one strand shown
Sequence of ETV5 (P41161 whole entry): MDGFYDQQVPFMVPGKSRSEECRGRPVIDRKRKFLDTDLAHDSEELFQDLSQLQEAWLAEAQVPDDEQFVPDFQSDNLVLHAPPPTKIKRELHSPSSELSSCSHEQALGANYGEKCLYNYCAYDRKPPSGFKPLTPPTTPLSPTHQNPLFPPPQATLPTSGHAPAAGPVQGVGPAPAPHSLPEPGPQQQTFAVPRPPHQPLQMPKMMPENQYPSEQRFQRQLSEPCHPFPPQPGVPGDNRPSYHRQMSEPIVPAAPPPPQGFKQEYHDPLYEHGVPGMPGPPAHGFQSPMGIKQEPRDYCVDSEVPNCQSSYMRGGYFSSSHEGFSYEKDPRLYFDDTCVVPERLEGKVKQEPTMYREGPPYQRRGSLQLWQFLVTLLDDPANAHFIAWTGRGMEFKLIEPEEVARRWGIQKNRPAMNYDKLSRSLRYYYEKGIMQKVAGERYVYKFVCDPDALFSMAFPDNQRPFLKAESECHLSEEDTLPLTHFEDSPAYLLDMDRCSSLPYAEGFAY
How it was run: as §1

[3] = molecular target: HSF1 (Homo sapiens, UniProt Q00613 1-529); details: protein: recombinant; tags: N-terminal GST; chain copies: 3; dsDNA, one strand shown
Sequence of HSF1 (Q00613 whole entry): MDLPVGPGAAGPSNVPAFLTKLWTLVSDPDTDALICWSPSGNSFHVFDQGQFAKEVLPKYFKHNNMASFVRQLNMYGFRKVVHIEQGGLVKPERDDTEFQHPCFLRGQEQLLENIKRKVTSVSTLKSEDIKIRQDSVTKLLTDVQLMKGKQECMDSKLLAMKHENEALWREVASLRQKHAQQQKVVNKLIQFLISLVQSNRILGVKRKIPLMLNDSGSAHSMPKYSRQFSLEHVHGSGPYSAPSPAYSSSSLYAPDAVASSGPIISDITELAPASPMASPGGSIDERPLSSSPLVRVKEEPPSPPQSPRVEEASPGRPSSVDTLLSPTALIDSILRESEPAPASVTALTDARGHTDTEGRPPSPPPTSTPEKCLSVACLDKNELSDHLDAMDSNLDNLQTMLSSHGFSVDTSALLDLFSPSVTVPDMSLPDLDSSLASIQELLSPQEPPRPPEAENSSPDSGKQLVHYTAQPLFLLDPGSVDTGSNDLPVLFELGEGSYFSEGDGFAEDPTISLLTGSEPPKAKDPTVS
How it was run: as §1

[4] = molecular target: T2, SPIC (Homo sapiens, UniProt Q8N5J4 1-248); details: protein: recombinant; tags: N-terminal GST; dsDNA, one strand shown
T2 sequence: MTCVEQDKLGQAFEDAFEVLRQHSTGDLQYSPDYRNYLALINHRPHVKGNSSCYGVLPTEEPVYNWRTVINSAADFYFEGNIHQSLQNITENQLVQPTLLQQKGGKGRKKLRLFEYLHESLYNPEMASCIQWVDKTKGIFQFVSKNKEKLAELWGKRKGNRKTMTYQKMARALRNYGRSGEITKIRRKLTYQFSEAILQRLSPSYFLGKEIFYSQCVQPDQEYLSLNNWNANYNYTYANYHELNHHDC
How it was run: as §1

[5] = molecular target: ELF4 (Homo sapiens, UniProt Q99607 1-663); details: protein: recombinant; tags: N-terminal GST; dsDNA, one strand shown
Sequence of ELF4 (Q99607 whole entry): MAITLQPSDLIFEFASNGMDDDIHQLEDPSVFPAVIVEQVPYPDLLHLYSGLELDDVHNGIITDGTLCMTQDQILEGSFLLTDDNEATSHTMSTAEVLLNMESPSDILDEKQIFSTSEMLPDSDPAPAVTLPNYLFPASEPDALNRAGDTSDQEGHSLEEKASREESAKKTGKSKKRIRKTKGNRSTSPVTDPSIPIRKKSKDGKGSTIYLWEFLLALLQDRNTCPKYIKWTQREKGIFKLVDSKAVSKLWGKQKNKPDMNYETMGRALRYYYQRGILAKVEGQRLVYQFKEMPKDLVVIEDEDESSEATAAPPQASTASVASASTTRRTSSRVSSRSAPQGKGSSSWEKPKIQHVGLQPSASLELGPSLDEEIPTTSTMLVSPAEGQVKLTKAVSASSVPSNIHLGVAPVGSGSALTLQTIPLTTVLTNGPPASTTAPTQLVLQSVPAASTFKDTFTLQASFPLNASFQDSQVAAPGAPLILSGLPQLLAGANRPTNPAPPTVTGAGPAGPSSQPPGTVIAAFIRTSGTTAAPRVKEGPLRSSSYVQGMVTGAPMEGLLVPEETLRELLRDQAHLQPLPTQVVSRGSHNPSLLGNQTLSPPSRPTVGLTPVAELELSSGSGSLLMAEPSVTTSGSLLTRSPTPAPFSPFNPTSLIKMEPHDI
How it was run: as §1

[6] = molecular target: T3, ELK4 (Homo sapiens, UniProt P28324-2 1-405); details: protein: recombinant; tags: N-terminal GST; dsDNA, one strand shown
T3 sequence: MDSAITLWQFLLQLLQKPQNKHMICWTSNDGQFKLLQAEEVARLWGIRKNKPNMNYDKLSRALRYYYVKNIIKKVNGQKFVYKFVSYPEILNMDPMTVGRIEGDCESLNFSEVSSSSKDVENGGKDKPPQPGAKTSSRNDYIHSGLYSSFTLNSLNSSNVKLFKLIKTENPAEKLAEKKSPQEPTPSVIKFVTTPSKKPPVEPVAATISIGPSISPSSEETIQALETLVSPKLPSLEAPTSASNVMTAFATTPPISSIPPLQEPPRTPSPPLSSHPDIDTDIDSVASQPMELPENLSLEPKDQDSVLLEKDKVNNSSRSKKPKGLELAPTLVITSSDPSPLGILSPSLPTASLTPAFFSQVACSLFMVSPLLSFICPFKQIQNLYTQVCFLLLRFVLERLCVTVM
How it was run: as §1

[7] = molecular target: T4, ETV2 (Homo sapiens, UniProt O00321 1-342); details: protein: recombinant; tags: N-terminal GST; dsDNA, one strand shown
T4 sequence: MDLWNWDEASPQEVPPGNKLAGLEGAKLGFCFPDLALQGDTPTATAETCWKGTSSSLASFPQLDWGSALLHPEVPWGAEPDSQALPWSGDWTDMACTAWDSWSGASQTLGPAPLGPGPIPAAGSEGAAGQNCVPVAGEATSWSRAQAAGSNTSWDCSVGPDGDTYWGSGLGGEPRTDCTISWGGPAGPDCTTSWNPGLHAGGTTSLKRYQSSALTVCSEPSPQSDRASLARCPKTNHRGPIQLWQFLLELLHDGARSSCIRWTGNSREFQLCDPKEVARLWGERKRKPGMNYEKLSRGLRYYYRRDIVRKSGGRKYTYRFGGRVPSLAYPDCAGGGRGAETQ
How it was run: as §1

[8] = molecular target: ETV1 (Homo sapiens, UniProt P50549 1-477); details: protein: recombinant; tags: N-terminal GST; dsDNA, one strand shown
Sequence of ETV1 (P50549 whole entry): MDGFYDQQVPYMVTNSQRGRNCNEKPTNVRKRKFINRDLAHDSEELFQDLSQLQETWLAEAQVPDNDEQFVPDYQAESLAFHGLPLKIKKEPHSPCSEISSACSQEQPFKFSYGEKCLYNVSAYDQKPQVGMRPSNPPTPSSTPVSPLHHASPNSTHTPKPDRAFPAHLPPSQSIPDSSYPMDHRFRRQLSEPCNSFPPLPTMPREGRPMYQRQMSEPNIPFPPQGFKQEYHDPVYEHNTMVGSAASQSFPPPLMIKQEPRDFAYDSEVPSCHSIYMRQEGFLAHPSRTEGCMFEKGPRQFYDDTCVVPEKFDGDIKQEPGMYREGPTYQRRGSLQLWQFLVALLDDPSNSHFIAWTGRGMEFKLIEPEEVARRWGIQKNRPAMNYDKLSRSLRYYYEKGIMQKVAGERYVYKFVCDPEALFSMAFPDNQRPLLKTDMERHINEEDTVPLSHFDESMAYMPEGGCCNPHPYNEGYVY
How it was run: as §1

[9] = molecular target: T5, ERF (Homo sapiens, UniProt P50548 1-548); details: protein: recombinant; tags: N-terminal GST; dsDNA, one strand shown
T5 sequence: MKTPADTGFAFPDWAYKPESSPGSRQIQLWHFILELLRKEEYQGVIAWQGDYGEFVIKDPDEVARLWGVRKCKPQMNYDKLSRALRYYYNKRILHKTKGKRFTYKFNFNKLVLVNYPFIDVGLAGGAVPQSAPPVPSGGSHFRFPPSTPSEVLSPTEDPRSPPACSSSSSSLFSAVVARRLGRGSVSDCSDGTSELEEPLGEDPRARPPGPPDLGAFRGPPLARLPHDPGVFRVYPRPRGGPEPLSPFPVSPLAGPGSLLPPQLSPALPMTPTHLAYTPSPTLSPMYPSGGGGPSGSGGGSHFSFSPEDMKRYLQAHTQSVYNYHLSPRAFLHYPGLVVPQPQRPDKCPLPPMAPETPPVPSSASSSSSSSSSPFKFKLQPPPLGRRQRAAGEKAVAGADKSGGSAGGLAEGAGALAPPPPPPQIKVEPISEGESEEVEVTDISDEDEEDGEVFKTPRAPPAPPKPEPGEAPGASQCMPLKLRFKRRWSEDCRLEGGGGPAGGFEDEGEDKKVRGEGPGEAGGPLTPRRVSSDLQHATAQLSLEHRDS
How it was run: as §1

[10] = molecular target: T6, ETV3L (Homo sapiens, UniProt Q6ZN32 1-361); details: protein: recombinant; tags: N-terminal GST; dsDNA, one strand shown
T6 sequence: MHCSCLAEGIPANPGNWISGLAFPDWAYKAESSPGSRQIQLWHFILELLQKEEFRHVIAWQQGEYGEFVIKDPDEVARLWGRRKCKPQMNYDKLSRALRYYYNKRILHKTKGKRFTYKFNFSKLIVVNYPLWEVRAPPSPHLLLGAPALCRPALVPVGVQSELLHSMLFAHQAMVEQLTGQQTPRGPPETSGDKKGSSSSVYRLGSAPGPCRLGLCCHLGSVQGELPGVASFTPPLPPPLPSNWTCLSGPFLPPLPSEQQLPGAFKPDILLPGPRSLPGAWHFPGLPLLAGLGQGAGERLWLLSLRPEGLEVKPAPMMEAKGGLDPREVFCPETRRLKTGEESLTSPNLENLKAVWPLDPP
How it was run: as §1

[11] = molecular target: T7, ETS2 (Homo sapiens, UniProt P15036 1-469); details: protein: recombinant; tags: N-terminal GST; dsDNA, one strand shown
T7 sequence: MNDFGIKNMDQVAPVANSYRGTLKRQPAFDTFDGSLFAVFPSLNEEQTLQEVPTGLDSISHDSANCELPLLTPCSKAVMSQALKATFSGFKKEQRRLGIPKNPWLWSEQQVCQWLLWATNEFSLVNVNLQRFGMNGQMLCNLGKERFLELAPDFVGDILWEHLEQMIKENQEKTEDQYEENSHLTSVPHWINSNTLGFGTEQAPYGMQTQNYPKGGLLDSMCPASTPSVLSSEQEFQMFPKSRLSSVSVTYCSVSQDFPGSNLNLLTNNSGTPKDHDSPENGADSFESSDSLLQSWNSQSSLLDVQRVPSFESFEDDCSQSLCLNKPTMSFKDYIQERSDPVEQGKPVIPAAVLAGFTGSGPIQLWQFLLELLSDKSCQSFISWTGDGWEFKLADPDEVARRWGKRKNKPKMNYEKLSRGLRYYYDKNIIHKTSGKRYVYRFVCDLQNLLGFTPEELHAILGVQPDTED
How it was run: as §1

[12] = molecular target: T8, SPDEF (Homo sapiens, UniProt O95238 1-335); details: protein: recombinant; tags: N-terminal GST; dsDNA, one strand shown
T8 sequence: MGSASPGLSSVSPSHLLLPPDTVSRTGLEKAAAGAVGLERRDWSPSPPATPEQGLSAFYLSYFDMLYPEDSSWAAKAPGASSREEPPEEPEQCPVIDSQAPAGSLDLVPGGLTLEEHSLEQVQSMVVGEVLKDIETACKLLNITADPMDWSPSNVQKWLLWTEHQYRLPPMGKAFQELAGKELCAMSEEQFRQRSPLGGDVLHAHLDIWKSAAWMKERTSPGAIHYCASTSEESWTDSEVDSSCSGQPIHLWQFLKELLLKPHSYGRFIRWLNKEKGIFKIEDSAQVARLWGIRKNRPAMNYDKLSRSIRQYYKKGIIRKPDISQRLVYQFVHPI
How it was run: as §1

[13] = molecular target: T9, ETV7 (Homo sapiens, UniProt Q9Y603 1-341); details: protein: recombinant; tags: N-terminal GST; dsDNA, one strand shown
T9 sequence: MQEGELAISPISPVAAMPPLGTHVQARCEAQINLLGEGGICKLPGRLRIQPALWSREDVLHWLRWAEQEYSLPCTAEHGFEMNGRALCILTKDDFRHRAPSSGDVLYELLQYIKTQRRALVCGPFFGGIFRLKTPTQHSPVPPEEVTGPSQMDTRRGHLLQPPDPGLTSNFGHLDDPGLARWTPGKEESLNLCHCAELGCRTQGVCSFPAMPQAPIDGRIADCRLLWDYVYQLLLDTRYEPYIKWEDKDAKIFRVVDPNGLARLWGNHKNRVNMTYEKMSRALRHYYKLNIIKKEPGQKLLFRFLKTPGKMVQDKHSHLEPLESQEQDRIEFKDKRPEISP
How it was run: as §1

[14] = molecular target: T10, ELF5 (Homo sapiens, UniProt Q9UKW6-2 1-255); details: protein: recombinant; tags: N-terminal GST; dsDNA, one strand shown
T10 sequence: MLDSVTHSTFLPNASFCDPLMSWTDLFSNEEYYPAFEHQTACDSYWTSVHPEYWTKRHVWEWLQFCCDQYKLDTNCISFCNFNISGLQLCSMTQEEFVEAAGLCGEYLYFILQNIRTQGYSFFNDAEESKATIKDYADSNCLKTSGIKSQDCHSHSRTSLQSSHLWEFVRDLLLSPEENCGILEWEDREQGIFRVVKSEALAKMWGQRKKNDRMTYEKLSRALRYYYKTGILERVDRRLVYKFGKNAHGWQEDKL
How it was run: as §1

[15] = molecular target: T11, ETV3 (Homo sapiens, UniProt P41162-2 1-143); details: protein: recombinant; tags: N-terminal GST; dsDNA, one strand shown
T11 sequence: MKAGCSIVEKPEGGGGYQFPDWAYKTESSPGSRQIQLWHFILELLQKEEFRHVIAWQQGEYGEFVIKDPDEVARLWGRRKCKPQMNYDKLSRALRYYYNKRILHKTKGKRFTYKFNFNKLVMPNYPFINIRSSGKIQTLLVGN
How it was run: as §1

[16] = molecular target: ETV6 (Homo sapiens, UniProt P41212 1-452); details: protein: recombinant; tags: N-terminal GST; dsDNA, one strand shown
Sequence of ETV6 (P41212 whole entry): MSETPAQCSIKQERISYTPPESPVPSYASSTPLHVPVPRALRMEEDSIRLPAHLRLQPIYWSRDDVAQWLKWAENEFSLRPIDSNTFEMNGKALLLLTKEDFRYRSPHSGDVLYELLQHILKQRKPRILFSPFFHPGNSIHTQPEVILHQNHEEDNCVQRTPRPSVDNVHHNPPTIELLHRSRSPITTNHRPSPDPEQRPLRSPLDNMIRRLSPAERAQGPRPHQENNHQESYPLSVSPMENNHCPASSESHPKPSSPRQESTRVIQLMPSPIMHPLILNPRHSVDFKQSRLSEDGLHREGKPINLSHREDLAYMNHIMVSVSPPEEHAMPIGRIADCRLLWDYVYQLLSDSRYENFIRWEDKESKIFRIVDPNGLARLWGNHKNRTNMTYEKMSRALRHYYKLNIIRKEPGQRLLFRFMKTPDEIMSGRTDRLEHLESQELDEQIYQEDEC
How it was run: as §1

[17] = molecular target: CRX (Homo sapiens, UniProt O43186 1-299); details: protein: recombinant; tags: N-terminal GST; dsDNA, one strand shown
Sequence of CRX (O43186 whole entry): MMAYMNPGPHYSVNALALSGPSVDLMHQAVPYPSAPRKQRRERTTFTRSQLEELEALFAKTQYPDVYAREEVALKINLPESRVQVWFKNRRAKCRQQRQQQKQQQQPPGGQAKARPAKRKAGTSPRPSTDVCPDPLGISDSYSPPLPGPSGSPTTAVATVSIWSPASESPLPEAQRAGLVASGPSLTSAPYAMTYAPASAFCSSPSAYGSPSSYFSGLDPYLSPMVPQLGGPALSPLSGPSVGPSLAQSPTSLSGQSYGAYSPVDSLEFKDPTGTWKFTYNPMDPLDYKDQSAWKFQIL
How it was run: as §1

Row | Sequence | binding signal [1] | binding signal [2] | binding signal [3] | binding signal [4] | binding signal [5] | binding signal [6] | binding signal [7] | binding signal [8] | binding signal [9] | binding signal [10] | binding signal [11] | binding signal [12] | binding signal [13] | binding signal [14] | binding signal [15] | binding signal [16] | binding signal [17]
1 | CGACGA | 1.1 fold enrichment (6-mer frequency, TF over GST control) | 1.15 fold enrichment (6-mer frequency, TF over GST control) | 1.16 fold enrichment (6-mer frequency, TF over GST control) | 1.2 fold enrichment (6-mer frequency, TF over GST control) | 1.17 fold enrichment (6-mer frequency, TF over GST control) | 1.08 fold enrichment (6-mer frequency, TF over GST control) | 1.01 fold enrichment (6-mer frequency, TF over GST control) | 1.07 fold enrichment (6-mer frequency, TF over GST control) | 1.12 fold enrichment (6-mer frequency, TF over GST control) | 1.13 fold enrichment (6-mer frequency, TF over GST control) | 1.13 fold enrichment (6-mer frequency, TF over GST control) | 1.13 fold enrichment (6-mer frequency, TF over GST control) | 1.11 fold enrichment (6-mer frequency, TF over GST control) | 1.09 fold enrichment (6-mer frequency, TF over GST control) | 1.12 fold enrichment (6-mer frequency, TF over GST control) | 1.17 fold enrichment (6-mer frequency, TF over GST control) | 
2 | TTATCA | 1.06 fold enrichment (6-mer frequency, TF over GST control) | 1.05 fold enrichment (6-mer frequency, TF over GST control) | 1.44 fold enrichment (6-mer frequency, TF over GST control) | 1.12 fold enrichment (6-mer frequency, TF over GST control) | 1.08 fold enrichment (6-mer frequency, TF over GST control) | 1.2 fold enrichment (6-mer frequency, TF over GST control) | 1.13 fold enrichment (6-mer frequency, TF over GST control) | 1.06 fold enrichment (6-mer frequency, TF over GST control) | 1.14 fold enrichment (6-mer frequency, TF over GST control) | 1.15 fold enrichment (6-mer frequency, TF over GST control) | 1.04 fold enrichment (6-mer frequency, TF over GST control) |  | 1.03 fold enrichment (6-mer frequency, TF over GST control) | 1.07 fold enrichment (6-mer frequency, TF over GST control) | 1.09 fold enrichment (6-mer frequency, TF over GST control) | 1 fold enrichment (6-mer frequency, TF over GST control) | 2.19 fold enrichment (6-mer frequency, TF over GST control)
